Columns and labels:
Format in all cases: functional
[1] = tested on: Plasmodium falciparum; assay: GSK_TCMDC: Inhibition of Plasmodium falciparum 3D7 in whole red blood cells, using parasite LDH activity as an index of growth. Test compounds present at 2uM
[2] = tested on: Plasmodium falciparum; assay: GSK_TCMDC: Inhibition of Plasmodium falciparum Dd2 in whole red blood cells, using parasite LDH activity as an index of growth. Test compounds present at 2uM
[3] = tested on: HepG2; assay: GSK_TCMDC: Percent inhibition of human HepG2 cell line. Test compounds present at 10uM.

Compound	Inhibition [1] [%]	Inhibition [2] [%]	Inhibition [3] [%]
Cc1nc(Nc2ccc(F)cc2)nc(N2CCc3ccccc3C2C)c1CO (centres undefined)	100	95	0
Cl.O=C(CCc1ccccc1)N[C@H](Cc1c[nH]c2ccccc12)C(=O)N1CCC(NCc2ccc3c(c2)Cc2ccccc2-3)CC1	92	8	53
Cc1cc2ccc(-c3cccc(CN)c3)cc2nc1N.Cl	100	1	0
CC(C)(C)c1nn(-c2ccccc2)c2[nH]c(=O)c(CNCCc3ccccc3)cc12	94	90	0
CC(C)CCN1CCC(Oc2cccc(NC(=O)c3ccc(C(F)(F)F)cc3)c2)CC1.O=C(O)C(F)(F)F	98	6	39
CC(NC(=O)c1cc(-c2ccccc2)nc2c1cnn2C(C)C)C1CC1 (centres undefined)	100	88	35
CCCCc1ccc(-c2c(N)nc(N)nc2CC)cc1	95	0	63
CN(C)Cc1c(O)ccc2[nH]c(-c3ccc(F)cc3F)nc12	99	17	4
COc1ccc(-c2nc(NC(=O)Cc3ccc4c(c3)OCCO4)sc2C)cc1	100	99	0
Br.CC1(C)NC(N)=NC(=N)N1OCCCO	96	0	27
CCCOc1cc(O)c(-c2[nH]nc(C)c2Oc2ccccc2)cc1CC	91	46	0
Cc1ccc(CN2CCCN(Cc3cccc(NC(=O)c4cc5ccccc5s4)c3)CC2)cc1C.O=C(O)C(F)(F)F	92	33	44
COc1c(C2CCN(CCCCNC(=O)c3ccc(-c4ccc(Cl)cc4)cn3)CC2)ccc2c1CCCC2	93	14	100
CS(=O)(=O)CCNCc1nc(-c2ccc3c(Nc4ccc(F)c(O)c4)ccnc3c2)cs1	95	84	0
COc1ccc2nccc([C@@H](O)CN3CCC(NCc4nc5ccccc5[nH]4)CC3)c2c1.O=C(O)C(=O)O	92	2	41
COc1ccc2ncc(F)c(CCN3CC[C@@H](CNCc4cc(C)c5c(c4)OCCO5)C3)c2n1.Cl	98	44	22
Cc1cc(-c2ccc3c(c2)CC[C@@H](N[C@@H](C)c2ccccc2)C3)cnc1N.Cl	98	7	3
CC(Cc1ccc(COc2ccc(CC(CO)NCCc3cccc(Cl)c3)cc2)cc1)NCCc1cccc(Cl)c1.Cl (centres undefined)	100	86	99
CC(=O)O.CCc1cc2c(cc1CC)CC(NC[C@@H](O)c1ccc(O)c3[nH]c(=O)ccc13)C2	100	9	0
Fc1ccc2[nH]c(-c3cccc(-c4cccc(CN5CCN(c6ccncc6)CC5)c4)c3)nc2c1.O=C(O)C(F)(F)F	100	99	71
COC(=O)c1noc(C)c1I	99	2	5

Compound	Inhibition [1] [%]	Inhibition [2] [%]	Inhibition [3] [%]
O=C(Cc1ccc(F)cc1)NC1CCN(c2ccnc3cc(Cl)ccc23)C1.O=C(O)C(F)(F)F (centres undefined)	99	85	0
Cc1cc(=NN=Cc2ccccc2Cl)c2ccc(F)cc2[nH]1	100	100	6
O=C(Nc1ccc(C(=O)OCC2CCCCC2)cc1)N[C@@H](Cc1ccc(O)cc1)C(=O)NC1CCN(Cc2ccc(O)cc2)C1.O=C(O)C(F)(F)F (some centres undefined)	91	0	6
COc1ccccc1CCNc1ncnc2c1[nH]c1ccc(F)cc12	95	68	49
Nc1nc(N)c2c3c(cnc2n1)CCCC3	95	0	61
CCCNCc1ccc(-c2ccc(CN(CCOC)C(=O)c3nn(-c4ccccc4)nc3C)cc2)nc1.O=C(O)C(F)(F)F	99	71	18
COC(=O)Cn1c(C2CCN(CC3CCC(NC(=O)/C=C/c4ccc(Cl)c(Cl)c4)CC3)CC2)nc2ccccc21 (centres undefined)	95	17	12
COc1ccc(Cc2nc(/N=C(\N)Nc3ccccc3)ccc2OC)cc1	93	68	40
Fc1ccc2[nH]c(-c3ccc(-c4ccc(CNCCc5cccnc5)cc4)s3)nc2c1.O=C(O)C(F)(F)F	100	99	40
CN(C)CCOc1cc(NC(=O)Nc2ccc(Oc3ccccc3)cc2)ccc1I.Cl	89	4	13
O=c1cc(NCCCNCc2cc(Cl)c(Cl)cc2Cl)[nH]c2ccccc12	93	20	7
O=C(/C=C/c1cccc2c1OCO2)Nc1ccnc2ccncc12	90	35	17
CN1CCCC1CCCOC(=O)c1ccc(N)cc1 (centres undefined)	100	2	8
CCOc1cc(Cc2cnc(N)nc2N)cc(OCC)c1-n1cccc1 [EPIROPRIM]	98	0	0
O=C(O)C(F)(F)F.c1ccc(CCNCc2ccc(-c3cccc(CNc4ccc5ncccc5c4)c3)cc2)cc1	91	17	30
Nc1cccc(CNCc2ccc(-c3cccc(-c4nc5cc(F)ccc5[nH]4)c3)cc2)c1.O=C(O)C(F)(F)F	100	94	36
O=C(O)C(F)(F)F.O=C1OC(c2ccccc2)(c2ccccc2)CN1CC1CCN(Cc2ccc(O)c(Cl)c2)CC1	98	90	26
Cc1ccc(CNC(=O)c2cc3c(=O)n4cccc(C)c4nc3n(CCN3CCOCC3)c2=N)cc1	97	21	31
CC(NC(=O)c1ccc(O)c(-c2ccc(Cl)c(Cl)c2)c1)C(=O)NCCN1CCCCC1 (centres undefined)	97	3	0
O=C(Nc1ccc(OC(F)(F)F)cc1)NC1CCN(c2ccnc3ccccc23)CC1.O=C(O)C(F)(F)F	100	40	40
Cc1nc2nc(N)nc(N)c2c(C)c1Cc1ccc(O)cc1.Cl	94	0	64

Compound	Inhibition [1] [%]	Inhibition [2] [%]	Inhibition [3] [%]
COc1cc(OC)c(NC(=O)C2c3ccccc3C(=O)N(CC(C)C)C2c2cccs2)cc1Cl (centres undefined)	100	100	9
COc1ccc(OC)c(-c2ccc(=O)n(CC(=O)Nc3cccc4ccccc34)n2)c1	100	95	0
CC(=O)Oc1cc(OCc2ccccc2)c(OC(C)=O)c(OCc2ccccc2)c1	94	78	11
Cc1[nH]c(C)c(-c2ccc(OCc3cc(C(F)(F)F)cc(C(F)(F)F)c3)nc2)c(=O)c1Br	98	96	28
Cc1cc2nc(-c3cc(Br)ccc3O)c(-c3cc(Br)ccc3O)nc2cc1C	96	12	2
COc1cccc2cc(C(=O)N[C@@H](CC(C)C)C(=O)N[C@H](C=NNC(=O)OC(C)(C)C)Cc3ccccc3)oc12	99	88	11
CNCCNCc1ccc(-c2ccc(-c3nc4cc(C(F)(F)F)ccc4[nH]3)cc2)cc1.O=C(O)C(F)(F)F	99	92	28
O=C(Nc1ccc2c(c1)CCN2C1CCN(Cc2ccc(O)cc2)C1)c1ccco1 (centres undefined)	97	63	0
COc1ccc(CCN(Cc2cccs2)C(=O)c2cc3sccc3n2C)cc1OC	94	97	0
FC(F)(F)c1cccc(CNC2CCN(CC3CCCCC3)CC2)c1.O=C(O)C(F)(F)F	100	12	0
CN(C)Cc1cc(Nc2ccnc3cc(Cl)ccc23)ccc1O.Cl	100	100	36
Cc1ccc2nc(N(CCCn3ccnc3)C(=O)C=Cc3cccs3)sc2c1.Cl	100	57	22
Cc1cccc2nc(-c3cccc(-c4ccc(NC(=O)C5CC(=O)Nc6ccccc65)cc4)c3)[nH]c12 (centres undefined)	87	56	15
O=C(N[C@H](CC1CCCCC1)C(=O)NC1CCCc2ccccc21)c1ccc(O)c(-c2cccc([N+](=O)[O-])c2)c1 (some centres undefined)	99	98	0
COc1c(C2CCN(CCCCNC(=O)c3cccc(-c4ccc(C(F)(F)F)cc4)c3)CC2)ccc2c1CCCC2	92	45	50
COc1ccc2nccc([C@@H](O)CN3CCC(NCc4ccc5sc(=O)[nH]c5c4)CC3)c2c1.O=C(O)C(=O)O	98	0	1
COc1ccc2[nH]c(C)cc(=NN=Cc3ccccc3F)c2c1	100	100	3
CC(Oc1ccc(Cl)cc1)C(=O)NCCC1CCN(CCCCCNC(=O)/C=C/c2ccc(Cl)c(Cl)c2)CC1 (centres undefined)	89	20	48
COc1ccc2nccc([C@@H](O)CN3CCC(NC(=O)c4ccc(Cl)c(OC)c4)CC3)c2c1	87	28	26
CN(C)Cc1ccc(CN2CCN(CCOc3ccc(-c4ccc(Cl)cc4)cc3)CC2)o1	90	21	75
FC(F)(F)c1cc(C(F)(F)F)c2cc(CNCCCNc3nc4ccccc4[nH]3)[nH]c2c1	100	99	99
